SENP7 inh: blocks the human protease SENP7; Q9BQF6; recombinant SENP7, Z-RLRGG-aminoluciferin luminescence, 40 min; inhibition, % at 5 µM; 330,000 compounds, 1.5% hits;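 active means inhibition above about 50% at the single test dose, limit read from the data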;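 further: plate controls were DMSO with enzyme for no effect and no enzyme buffer wells for full effect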
SENP8 block-1: blocks the human protease SENP8. purified SENP8, Z-RLRGG-aminoluciferin cleavage, luminescence. inhibition, % at 10 µM. 330,000 compounds, 1.2% hits; in the data active means inhibition above about 50%
SENP8 block-2: inhibitors of human SENP8 protease; Q96LD8; 360,000 compounds, 0.64% hits; recombinant SENP8, Nedd8 substrate fluorescence; inhibition, % at 20 µM; in the data active means inhibition mostly above about 40%, no sharp cut-off; inactive means mostly below about 27%
C8 TRAIL sens: caspase-8 TRAIL sensitization | NB7+C8 cells + TRAIL, ATPlite viability luminescence | 360,000 compounds, 1% hits | inhibition (viability loss, TRAIL sensitization), % at 10 µM | AID 624354;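 active means compounds causing at least 50% loss of cell viability in the single-dose screen, relative to plate controls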
PPC-1+TRAIL kill: compounds killing PPC-1 cancer cells with TRAIL present (potentiator screen, no TRAIL-free arm) | PPC-1 cells + TRAIL, ATPLite viability luminescence | cell killing (% activity), % at 4 µM or 5 µM | 220,000 compounds, 0.41% hits | AID 1443;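 active means cell killing above 50% in the first pass at 4 µM, then a duplicate retest at 5 µM averaging 50% or more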;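 further: plate controls were cells with TRAIL plus DMSO for no effect and medium-only wells lacking cells for full effect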
SENP6 inh: SENP6 protease inhibition. inhibition, % at 10 µM. Recombinant SENP6 catalytic domain, aminoluciferin luminescence. 330,000 compounds, 1.8% hits;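 active means inhibition above about 50% at the single tested dose, limit read from the data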;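 further: plate controls were DMSO wells with enzyme for no effect and DMSO wells lacking enzyme for full effect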
Target sequence (Q9GZR1 628-1112 limits assumed): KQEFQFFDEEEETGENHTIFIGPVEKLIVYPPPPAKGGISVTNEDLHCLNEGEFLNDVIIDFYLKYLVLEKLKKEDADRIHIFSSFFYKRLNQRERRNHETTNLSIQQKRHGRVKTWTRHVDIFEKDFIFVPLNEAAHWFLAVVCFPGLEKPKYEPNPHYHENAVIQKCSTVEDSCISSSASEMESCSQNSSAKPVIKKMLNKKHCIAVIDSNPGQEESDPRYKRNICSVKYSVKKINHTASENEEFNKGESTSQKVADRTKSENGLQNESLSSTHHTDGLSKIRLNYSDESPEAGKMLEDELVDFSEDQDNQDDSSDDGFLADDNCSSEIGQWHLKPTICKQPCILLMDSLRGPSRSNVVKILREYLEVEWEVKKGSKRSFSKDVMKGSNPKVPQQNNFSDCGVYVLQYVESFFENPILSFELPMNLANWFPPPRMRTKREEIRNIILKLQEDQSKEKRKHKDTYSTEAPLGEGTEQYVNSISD
SENP8 conf: SENP8 (human) inhibition, single concentration confirmation; AID 624319; purified SENP8, Nedd8-AMC/pro-Nedd8 cleavage fluorescence, 30 min; shares compounds with SENP8 block-2; inhibition, % at 25 µM; 1,400 compounds, 15% hits; in the data active means inhibition mostly above about 39%, no sharp cut-off; inactive means mostly below about 34%
* marks the source's active call; other numbers are inactive results; · = no result given. An excerpt weighted towards active compounds, which were near 3% of everything screened.

SMILES	SENP7 inh	SENP8 block-1	SENP8 block-2	C8 TRAIL sens	PPC-1+TRAIL kill	SENP6 inh	SENP8 conf
CCCc1ccc(-c2ccc(-c3noc(-c4ccncc4)n3)cc2)nc1	-3	2	6	43	·	-26	·
CSc1cccc(NC(=S)NCCCN2CCN(c3ccc(F)cc3)CC2)c1	-16	-2	20	-14	2	-13	·
CC1=NN(c2ccccc2)C(=O)C1C(=O)c1cc([N+](=O)[O-])cc([N+](=O)[O-])c1 (stereo not given)	-10	-6	51*	-1	9	17	-5
COc1ccc(CN(C2CCCC2)S(=O)(=O)c2ccc(-n3cnnn3)cc2)cc1	4	-8	44*	1	27	-14	23
COc1ccc2cc(/C=C/C(=O)N3CCN(CC(=O)N4CCCCCC4)CC3)ccc2c1	-8	-8	-319	18	·	-11	·
O=c1cc(CO)[nH]cc1OCc1ccccc1	-2	-5	46*	19	-2	-16	12
O=C(O)c1cc(O)ccc1N=Nc1ccccc1	-4	5	2	-7	21	6	·
COC(=O)[C@]12CCCCC=C1N(Cc1ccco1)C(=O)[C@H](CC(=O)N1CCOCC1)C2	·	·	8	-15	·	·	·
C(=N\Nc1ccccn1)/c1cccnc1	-12	-22	5	0	·	-15	·
CC(=O)Nc1ccc(NC(=O)COc2cc(O)c3c(c2)OC(C)(C)CC3=O)cc1	5	-8	41*	19	·	-8	12
O=C(N/N=C\C=C\c1ccc2c(c1)OCO2)c1ccc(F)cc1	-1	-7	-375	5	8	0	·
O=C(Nc1c(-c2ccccc2)[nH][nH]c1=O)c1ccco1	·	·	64*	0	·	·	18
COc1ccc2c(Cl)c(-c3nnc4n3CCCCC4)sc2c1	-18	-20	48*	5	-5	-8	19
COc1ccc2oc(=O)c(/C(N)=N/NC(=O)c3ccncc3)cc2c1	4	7	-23	6	·	-8	·
COc1ccc(NCC(=O)N/N=C2\CCc3ccccc32)cc1	9	-1	40*	-27	7	15	26
COc1cc(C=NCC2OCCc3ccccc32)cc(OC)c1 (stereo not given)	-4	-4	6	3	4	-8	·
O=C1c2cccc3cccc(c23)C(=O)N1Cc1cccnc1	-6	-9	-258	-20	5	-16	·
CCn1cc(/C=C/C(=O)Nc2ccn(Cc3c(F)c(F)cc(F)c3F)n2)cn1	1	13	29*	0	12	7	66*
O=[N+]([O-])c1ccc2nc(-c3cccnc3)[nH]c2c1	7	24	9	-19	·	42	·
Cc1[nH][nH]c(=O)c1C(c1c(C)[nH][nH]c1=O)c1cn(Cc2ccc(F)cc2)c2ccccc12	·	·	77*	1	18	·	73*
Cc1cc(=O)[nH]c(SCC(=O)Nc2cc(S(=O)(=O)N3CCCC3)ccc2Cl)n1	1	0	-18	-1	16	-21	·
O=Nc1c(-c2ccccc2)[nH]n(-c2ccccc2)c1=O	12	-16	47*	-1	·	-19	13
CC(=O)N(C1=C(O)c2ccccc2C(=O)C1=O)C1CCCCC1	8	5	19	35	·	3	·
Cc1cc(Br)c2nc(-c3ccccc3)c(Cc3cccc(Cl)c3)n2c1	·	·	-33	2	·	·	·
CCc1ccc2c(c1)c1nc(C)sc1n2CC	9	9	96*	0	13	20	15
SMILES	SENP7 inh	SENP8 block-1	SENP8 block-2	C8 TRAIL sens	PPC-1+TRAIL kill	SENP6 inh	SENP8 conf
CCC(=O)NC(c1cccs1)c1cc([N+](=O)[O-])c2cccnc2c1OC (stereo not given)	·	·	96*	-1	·	·	34
CN(C)C=Nc1nonc1N	-7	-7	45*	0	11	-19	2
CCOC(=O)[C@]12CCCC=C1N(Cc1cccc3ccccc13)C(=O)[C@H](CC(=O)N1CCCCC1)C2	·	·	16	3	·	·	·
COc1ccc(/C(C)=C(\C#N)C(=O)OC(C)C)cc1OC	3	-3	-5	-6	4	-9	·
Nc1ncc([N+](=O)[O-])c(Oc2ccccc2F)n1	-3	0	49*	-5	5	-46	9
COc1ccccc1N1C(=O)C2C(c3ccc(F)cc3)NN(C(=O)c3ccc(C)cc3)C2C1=O (stereo not given)	6	-1	44*	4	21	-13	21
CCOc1ccc(NC(=S)Nc2ccc3nsnc3c2)cc1	-5	-8	43*	-16	26	-25	39
O=C(Nc1ccc(Oc2ccccc2)nc1)[C@H]1O[C@@H](n2ccc(=O)[nH]c2=O)[C@H](O)[C@@H]1O	·	·	9	16	·	·	·
O=C(COC(=O)c1cc(S(=O)(=O)N2CCOCC2)ccc1Cl)Nc1ccc2c(c1)OCO2	4	-2	45*	-5	-1	-7	11
O=C1Cc2ccccc2C(=O)N1	·	·	81*	2	·	·	84*
O=[N+]([O-])c1ccc(C=NNc2ccccc2)cc1	·	·	44*	1	·	·	25
CS(=O)(=O)Oc1ccc(Br)c2cccnc12	-6	-9	22	6	-8	-19	·
CN(C)/C=C/C=C1C(=O)CCCC1=O	-6	-9	49*	-10	4	-6	6
O=C(Nc1ccc(N2CCCC2)cc1)c1ccccc1[N+](=O)[O-]	2	5	35*	-19	·	7	21
COc1ccc(/C=N/Nc2nnc(C)n2N)cc1OC	0	-5	41*	-15	20	10	18
CCC(C)n1c(=O)c2sccc2n2c(CCCC(=O)N3CCC(C(N)=O)CC3)nnc12 (stereo not given)	4	-3	0	-5	·	3	·
Cc1[nH][nH]c(=O)c1C(c1cc(Br)ccc1O)c1c(C)[nH][nH]c1=O	4	4	42*	14	·	15	39
COc1cccc(/C=N/N2CCOCC2)c1O	29	6	8	22	16	28	·
CCNc1nc(NCC)nc(OCC(=O)O)n1	3	1	46*	6	10	-15	21
CCCCC[n+]1ccn(-c2nc3ccccc3nc2[N-]S(=O)(=O)c2ccc(C)cc2)c1	1	1	-483	-6	-4	0	·
COc1ccc(NC(=O)C(c2ccccc2F)n2c(=O)c(-c3cc4ccccc4[nH]3)nc3ccccc32)cc1 (stereo not given)	·	·	-381	-1	·	·	·

Screening data from PubChem.
